TGFb SMAD3 inh: blocks TGF-b signaling; 410,000 compounds, 1.2% hits; Potency, µM (series often up to 46.1 µM), most hits filed as inhibitors; AID 588855; HepG2 CAGA-GFP TGF-b/SMAD3 reporter, GFP fluorescence, 18 h; TGF-beta stimulated, 500 pg/mL final; note: nearly all actives have a fitted effect of over 65% in size
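Using HEPG2 CAGA-GFP reporter cells at 1000 cells/well, we pinned test compounds, stimulated with recombinant TGF-beta (500 pg/mL final) and measured total well GFP after 18 h.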
Giardia killer: kills Giardia lamblia; Giardia lamblia trophozoite viability; activity change, % at 7.66 µM, hits read low; 340,000 compounds, 0.15% hits; in the data active = activity change below about -80%; inconclusive = between about -30% and that limit;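 note: parasites exposed to compound for two days anaerobically before the ATP read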
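Viability, read as ATP luminescence: trophozoites at 100 cells/well, compound added, 48 hrs anaerobic at 37 deg C, then 15-30 min room-temperature development before reading.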
HT1080 IDH1KD tx: kills HT-1080 cells with IDH1 knockdown; HT-1080 IDH1 knockdown viability, ATP luminescence, 48 h; Potency, µM (series often up to 46.1 µM), hits mostly cytotoxic; 360,000 compounds, 2% hits
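CellTiter-Glo luminescence after 48 h compound exposure at 37 degrees C of IDH1-knockdown HT-1080 cells in 5% FBS RPMI. %Activity scaled between DMSO wells and cell-free media wells, with curves fitted and assigned curve classes.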
IL1B secr inh: inflammasome signaling inhibition, IL-1 beta readout. THP-1 LPS/ATP IL-1B secretion, AlphaLISA, 16 h; stronger effect = lower value. activity change, % at 57.5 µM. 360,000 compounds, 4.7% hits. AID 743279; in the data active = activity change below about -50%; inconclusive = mostly about -30% to -49%
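THP-1 cells pretreated 1 hr with compounds (up to 57.5 uM final), then stimulated with LPS (250 ng/mL final) plus ATP (1.25 mM final); secreted IL-1B measured by AlphaLISA after 16 hr, decreased signal indicating inhibition.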
HepG2 viability: counter-screen for TGF-b inhibitors: cytotoxicity in HepG2 cells; 410,000 compounds, 0.76% hits; Potency, µM (titrated, usually from 46.1 µM), most hits filed as cytotoxic; AID 588856; HepG2 CAGA-GFP viability, ATP luminescence, 18 h
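HepG2 CAGA-GFP cells (1000/well, DMEM with 1% FBS) received compound, then TGF-beta at 500 pg/mL final, and were incubated 18 hours at 37 degrees C. Viability was read by CellTiter-Glo luminescence. Media-only wells were set as complete cell-killing and DMSO as no toxicity.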
HT1080-NT tox: kills 2HG-producing HT-1080-NT fibrosarcoma cells; 360,000 compounds, 1.6% hits; Potency, µM (top dose mostly 46.1 µM), most hits filed as cytotoxic; HT-1080-NT fibrosarcoma viability, CellTiter-Glo ATP luminescence, 48 h;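 note: NT is the 2HG producing partner of a matched IDH1 knockdown line; nearly all actives have a fitted effect of over 55% in size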
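HT-1080-NT fibrosarcoma cells (2HG-overproducing), 750 cells/well in RPMI with 5% FBS, dosed after 2 h and incubated 48 h at 37C. CellTiter-Glo luminescence normalized to DMSO and no-cell wells; concentration-response curves fitted and classed.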
A number is an active result; i = inactive; ? = inconclusive; nt = no result shown; + = active, no number. Rows were chosen to be rich in hits. Some 6.5% of all compounds tested hit in one or more screens of this group. Unless noted, calls come from the whole dose curve; as a rule, active = well fitted curve in the direction sought with a large enough effect; inconclusive = small, poorly fitted or top-dose-only effect, or another doubt; inactive = no such curve, though single readings can be large; an effect the other way counts as inactive or inconclusive.

SMILES	TGFb SMAD3 inh	Giardia killer	HT1080 IDH1KD tx	IL1B secr inh	HepG2 viability	HT1080-NT tox
O=S(Cc1ccccc1)CC(O)(c1ccc(Cl)cc1)c1ccc(Cl)cc1 (stereo unspecified)	?	i	?	-59.3	i	?
CCOC(=S)SCC(=O)Nc1nccs1	i	i	?	-99	i	i
COc1ccccc1N1CCN(Cc2cc(COC(C)C)c3cccnc3c2O)CC1	2.24µM	nt	nt	nt	2.82µM	nt
O=C(N/N=C/c1cc([N+](=O)[O-])ccc1Cl)c1cnccn1	i	i	?	i	i	4.1µM
CC1CCCN(CCOCCOc2ccc(Br)cc2Cl)C1 (stereo unspecified)	i	i	?	?	i	?
Cc1c(C=C(C#N)c2ccc([N+](=O)[O-])cc2)c(=O)n(-c2ccccc2)n1C	i	i	i	i	i	i
Cc1ccc(C2c3c(-c4ccccc4O)n[nH]c3C(=O)N2CCc2ccccc2)cc1 (stereo unspecified)	11.2µM	nt	nt	nt	i	nt
N#CC1=C(SCC(=O)c2ccc(Br)cc2)NC2=C(C(=O)CCC2)C1c1ccco1 (stereo unspecified)	i	i	10µM	i	i	13µM
CCc1cccc2c(C(=O)COC(=O)c3nn(C)c(=O)c4ccccc34)c[nH]c12	i	i	i	i	i	i
COc1cc(C(=O)N[C@@H](Cc2c[nH]c3ccccc23)C(=O)O)cc(OC)c1OC	i	i	i	i	i	i
CC(=O)Nc1ccc(C(=O)OCC(=O)c2cccc([N+](=O)[O-])c2)cc1	i	i	i	i	i	i
CC1CC(C)CN(C(=O)C(C)N2CCN(S(=O)(=O)c3cccs3)CC2)C1 (stereo unspecified)	i	i	i	i	i	i
CC1CC(C)CN(C(=O)C(C)N2CCN(S(=O)(=O)c3ccc(Br)s3)CC2)C1 (stereo unspecified)	?	i	i	-59	i	i
COc1ccccc1C(=O)Nc1ccnn1C1CCN(Cc2cn(C)c3ccccc23)CC1	11µM	i	?	i	i	?
CN(Cc1ccccc1)C(=O)COC(=O)c1cc(Cl)nc(Cl)c1	i	i	i	i	i	i
CC(=O)c1cccc(-c2ccnc3c2CC(C(=O)Nc2cccc(N(C)C)c2)O3)c1 (stereo unspecified)	i	nt	?	i	i	?
CC(=O)c1cc(-c2ccc(F)cc2)n(CCC(=O)NC(C)(C)C)c1C	i	i	i	i	i	i
COc1ccc(CNC(=O)COC(=O)[C@H](Cc2c[nH]c3ccccc23)NC(=O)c2cccs2)cc1	i	i	i	-93	i	i
Cc1ccc(OCC(=O)Nc2cccc(S(=O)(=O)N3CCCC3)c2)cc1C	i	nt	i	i	i	i
COc1cc(NC(=O)c2cccs2)c(OC)cc1NC(=O)c1cccs1	i	i	i	i	i	i
C(=N\Nc1ccccn1)/c1c[nH]c2ccccc12	i	i	i	-95	i	i
COc1cccc(NC(=O)c2ccc3c(c2)OCO3)c1	i	i	i	i	i	i
Cc1cc(NC(=O)COC(=O)c2ccc(S(=O)(=O)N3CCCc4ccccc43)cc2)no1	i	i	4.11µM	i	i	4.11µM
Cc1ccc2nc(-c3ccccn3)c(N)n2c1	i	nt	?	i	10µM	i
O=C(N/N=C/c1ccc([N+](=O)[O-])cc1)c1ccc(NS(=O)(=O)c2cccs2)cc1	i	i	i	i	i	i
SMILES	TGFb SMAD3 inh	Giardia killer	HT1080 IDH1KD tx	IL1B secr inh	HepG2 viability	HT1080-NT tox
COc1ccc(/C=N/NC(=O)c2cnccn2)c(OC)c1OC	i	i	i	i	i	i
CCOCCn1c(=O)c2c(nc3n2CC(C)CN3Cc2ccccc2)n(C)c1=O (stereo unspecified)	i	i	i	i	i	i
Cc1cnc(CN2CCc3c([nH]c4ccccc34)C2C2CCCCC2)[nH]1 (stereo unspecified)	i	?	?	-78.5	i	i
Fc1cccc(Cl)c1CSc1nnc(-c2ccncc2)o1	i	i	i	i	i	i
NS(=O)(=O)c1ccc(CNC(=S)NCc2ccc(F)cc2)cc1	i	i	i	+	i	i
O=c1cc(N2CCCCC2)c(-c2ccccc2)nn1Cc1ccc(Cl)cc1	i	i	i	i	i	i
Cc1ccc(N2CCN(C(=O)C3CCCN(c4ncnc5c4nc4n5CCCCC4)C3)CC2)c(C)c1 (stereo unspecified)	i	i	i	i	i	i
CNCCCC1Sc2ccccc2Oc2ccccc21 (stereo unspecified)	i	i	?	-73	i	?
O=C(Nc1nnc(SCc2ccccn2)s1)C1CC(=O)N(c2ccc(F)cc2)C1 (stereo unspecified)	i	i	i	i	i	i
Cc1ccc(S(=O)(=O)/N=C(\N)Nc2nc(C)c3ccc(C)cc3n2)cc1	i	i	i	i	i	i
COc1ccc(Oc2nc(-c3ccccn3)ncc2OC)cc1	i	i	i	i	i	i
O=C(COC(=O)c1cc([N+](=O)[O-])ccc1NCCO)c1ccc(Cl)cc1	i	i	i	i	i	i
COc1ccc(CN(C(=O)c2cccs2)C(C(=O)NC2CCCCC2)c2ccc3ncccc3c2)cc1 (stereo unspecified)	i	i	i	i	i	i
COc1cc(CN2CCCC(C(=O)Nc3cccc(-n4cccn4)c3)C2)ccc1F (stereo unspecified)	i	i	?	-66.2	i	?
Cc1csc2sc(-c3ccnc(SCC(=O)NCc4ccccc4)n3)c(C)c12	?	i	2.3µM	i	i	3.3µM
O=C(Nc1cccc(Br)c1)c1cccc(OC(=S)N2CCOCC2)c1	?	i	?	-66.8	i	i
CC(C)OC(=O)/C(=C\c1cccc2ccccc12)NC(=O)c1ccccc1	i	i	i	-79	i	i
Cc1cc(C)cc(NC(=O)CCCn2c(=O)c3cccn3c3ccccc32)c1	11.2µM	nt	nt	nt	i	nt
Cc1ccc(CNc2nc(Cl)c(C#N)s2)cc1	i	i	i	i	i	i
COC(=O)C(Cc1c[nH]c2ccccc12)NC(=O)c1cc(-c2ccc(OC)c(OC)c2)oc1C (stereo unspecified)	?	i	i	-64	i	i
CC1CCN(CCCOc2ccc(Br)cc2Cl)CC1	i	i	i	-59.8	i	i
CCCCSC(=S)NC1CCS(=O)(=O)C1 (stereo unspecified)	i	i	?	-98.2	i	i
Cc1c(CCOC(=O)c2cc([N+](=O)[O-])cc([N+](=O)[O-])c2)sc[n+]1CC(=O)c1ccc(Br)cc1	?	i	i	-97.2	i	i
CCN(CC)S(=O)(=O)c1ccc(N/N=C(\C)c2cccnc2)nc1	i	i	i	-51	i	i

Source: PubChem (National Center for Advancing Translational Sciences (NCATS))
